# Source: the supplement of paper PMC3334620
# Over roughly 33,000 sequences, “E-score (-0.5 to 0.5)” has its median near -0.015; the highest 2% begin near 0.3. Shown is part of a subset that was picked to be rich in the highest values.
# Target: T1, Abf1 (UniProt P14164)
# T1 sequence: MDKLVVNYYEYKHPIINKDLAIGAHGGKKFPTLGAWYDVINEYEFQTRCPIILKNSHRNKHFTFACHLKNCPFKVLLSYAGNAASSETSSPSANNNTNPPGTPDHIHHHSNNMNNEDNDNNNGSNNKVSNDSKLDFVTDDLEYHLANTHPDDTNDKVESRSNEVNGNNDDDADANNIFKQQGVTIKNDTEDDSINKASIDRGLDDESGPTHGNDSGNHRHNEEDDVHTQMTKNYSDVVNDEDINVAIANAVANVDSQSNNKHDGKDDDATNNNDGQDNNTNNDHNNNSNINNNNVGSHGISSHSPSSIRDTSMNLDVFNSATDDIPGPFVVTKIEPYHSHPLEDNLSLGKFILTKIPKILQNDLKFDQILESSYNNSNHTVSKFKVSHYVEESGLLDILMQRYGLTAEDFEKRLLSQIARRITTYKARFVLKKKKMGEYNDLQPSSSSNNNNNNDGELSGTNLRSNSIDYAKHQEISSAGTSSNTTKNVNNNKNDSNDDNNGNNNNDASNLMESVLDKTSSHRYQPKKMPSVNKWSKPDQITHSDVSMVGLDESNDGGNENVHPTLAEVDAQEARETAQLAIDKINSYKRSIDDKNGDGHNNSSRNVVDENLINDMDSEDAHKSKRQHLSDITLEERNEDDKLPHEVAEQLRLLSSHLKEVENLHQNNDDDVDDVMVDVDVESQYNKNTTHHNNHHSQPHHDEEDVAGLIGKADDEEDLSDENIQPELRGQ
# Experiment: PBM E-score (8-mer binding enrichment) (E-score (-0.5 to 0.5)); higher = stronger / more preferred TF binding
# Settings: protein concentration: 200 nM; construct: GST-full length
# Experimental: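 Universal 'all 10-mer' protein binding microarrays (Agilent AMADID 015681) probed with GST-tagged S. cerevisiae TFs (full-length or DBD) made by in vitro transcription/translation (PURExpress), about 100-200 nM. Bound TF was detected with fluorescent anti-GST. Each ungapped 8-mer (which stands for itself and its reverse complement) is scored by the PBM enrichment score (E-score), a modified Wilcoxon-Mann-Whitney statistic from -0.5 to +0.5, computed with the Universal PBM Analysis Suite. Scale: above 0.35 generally sequence-specific binding.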
row,Sequence,PBM E-score
1,ACTTTCAA,0.159
2,ATGATAAG,0.291
3,CAGAATTC,0.0421
4,AACGTACA,0.0978
5,AACGGTGA,0.135
6,CAGCAGAG,-0.263
7,AGACTTCA,-0.0675
8,GCATGATA,0.268
9,GCCAGCCC,-0.375
10,ACATCATC,0.328
11,AGGCGGAT,-0.0114
12,TCCGTGAA,0.238
13,AGTGATCG,0.239
14,TACACCCA,-0.015
15,CATAGCAG,-0.126
16,CATTTATC,0.222
17,AGGTCACC,0.282
18,GAGCGATA,0.223
19,AAATGACA,0.358
20,AATGATGT,0.325
21,ACAACTTA,0.0805
22,GAATGATC,0.32
23,ATGATGCG,0.104
24,ATGACAAG,0.282
25,TACGATAA,0.179

row,Sequence,PBM E-score
1,ACGATCGT,0.319
2,ACGAACGG,0.312
3,TACCAAAA,0.0276
4,CGGATGAA,0.211
5,ACGACAAC,0.265
6,GTACAAAA,0.344
7,CAATGCCC,-0.0566
8,CACCGTAA,0.101
9,CAATGATA,0.322
10,CTGGTAAA,-0.16
11,CGATAAAA,0.285
12,TGTATCAA,-0.0209
13,GGTGACGA,0.276
14,AGTTACGG,0.0796
15,CATACGGA,0.295
16,GAGGGGGC,-0.346
17,CGGTCGCC,-0.00137
18,GGCCGTAA,0.121
19,AGAATGAC,0.255
20,CATCCGGG,-0.161
21,AGCGGACT,-0.23
22,GTTGACGA,0.21
23,ATTTTTGC,0.113
24,TCGTATCA,0.331
25,GGATCACA,0.00896

row,Sequence,PBM E-score
1,CAGTGATA,0.377
2,CCGAACAA,-0.0373
3,AAATACGT,0.039
4,ATACCGAA,0.189
5,AGCAGATG,-0.0843
6,AGACTTTA,0.0584
7,ATACATTC,0.0799
8,ATCATGTA,0.208
9,CGTCATAC,0.316
10,TAATACGA,0.337
11,CACGAACA,0.186
12,TAACGAGA,0.295
13,ACGACGAA,0.373
14,AGTACATA,0.0814
15,CGTACGAC,0.417
16,GTTTCGTA,0.26
17,GGCATCAC,0.0726
18,GTCTGCAC,-0.061
19,GTTGATGA,0.283
20,CAGCGGAC,-0.105
21,GGTCACGA,0.27
22,GCCGTACC,0.356
23,GTGACATA,0.43
24,CTACGATC,0.195
25,CATGCCGG,-0.00463

row,Sequence,PBM E-score
1,GGACGAAA,0.0999
2,ACGTAAAT,0.113
3,GCATCTCC,-0.255
4,CAAACGGG,-0.0186
5,TATGACAA,0.27
6,GAGATATA,0.147
7,CGTACCGA,0.232
8,GGCACGAA,0.103
9,CACGACGA,0.263
10,CTAATGCC,-0.208
11,GACGACCA,0.286
12,CACGGACG,0.337
13,CCGTGTGA,0.301
14,AGTCGTTC,0.212
15,TCGAAAAA,0.157
16,GAATGCCC,-0.0158
17,CGATTGGA,-0.00974
18,CGGTGACC,0.0798
19,GAGAGGAC,-0.077
20,CACTGAGA,-0.104
21,CCCCGGAC,-0.105
22,CTCACTAA,0.129
23,GATCCTCA,0.019
24,GCGACCAC,0.134
25,GAAACCAC,-0.124

row,Sequence,PBM E-score
1,AATCGTCC,0.168
2,GTTTATGA,0.11
3,GCGGCACA,0.112
4,AGGACAAT,0.125
5,GAGAGGCA,-0.176
6,TAATGCCA,-0.0319
7,AGTATGAC,0.186
8,AATAAATT,0.313
9,GTACACGA,0.362
10,GATCCAAA,0.111
11,GGACGGTA,0.134
12,CCGCAGTC,-0.165
13,CCGTGTAA,0.217
14,CAGGGCCA,-0.227
15,GAGTACGA,0.0499
16,GAGATCAC,0.347
17,ACGAAAAG,0.218
18,ACTCTTAA,-0.0406
19,GTGGAGAA,0.0678
20,CGTTTATA,0.196
21,TATGATGA,0.313
22,GCGTCGTA,0.418
23,GAGCTGCC,-0.0575
24,CCCGGGCC,-0.304
25,AAGATAAA,0.132

row,Sequence,PBM E-score
1,GCACGATA,0.355
2,ATGAACCC,-0.0465
3,AGCACTAG,0.0299
4,ATTTATTA,0.309
5,CCGATATC,0.21
6,ATTATCAA,0.193
7,GACATCAA,0.178
8,CGAATGGA,0.0823
9,ATGTCATG,0.349
10,ACTACGAA,0.205
11,CCGAAGGA,-0.29
12,CAAAATGA,0.275
13,AAAATCAA,0.0207
14,CAATATTA,0.271
15,GGTACAAA,0.0902
16,CCGTATGA,0.408
17,ACGACAGA,0.308
18,ATTCGTCC,0.296
19,ACGCTGAT,0.0221
20,ATATGATG,0.191
21,CGATTGGC,-0.0866
22,ATAGATAC,-0.0386
23,ATATACGA,0.324
24,ACTGAAAT,-0.0641
25,AGATTTAG,0.0517

row,Sequence,PBM E-score
1,AGTCACTG,0.0546
2,ATGATGTA,0.272
3,ATAATGAG,0.117
4,GAATATCC,0.0475
5,TCGTATAA,0.4
6,AGCTCGTA,0.149
7,GCTATGCA,-0.102
8,ATAACGGG,0.0588
9,GGTGCACA,-0.05
10,ACTTACCT,-0.165
11,GGTTAACA,-0.138
12,CCCCTGGA,-0.17
13,ACGCACAC,0.0964
14,AGTGACTG,0.175
15,AATAAATA,0.32
16,ATCTACGG,0.344
17,CTCATCAC,0.217
18,CGGGCGGA,-0.157
19,ATCACCAC,0.356
20,ACGAAGTG,0.301
21,CGTGCCAG,0.148
22,CTACGGAA,0.139
